# Screening results: PubChem BioAssay, Sanford-Burnham Center for Chemical Genomics
# CYP2C19 act = human CYP2C19 activators, primary screen, biochemical, luminescence; Cytochrome P450 2C19 (Homo sapiens), P33261; recombinant CYP2C19, luciferin-H EGE luminescence; stronger effect = higher value; 0 = fully inhibited enzyme, 1 = untreated enzyme; activation factor at 5 µM; 96,000 tested, under 10 active; AID 1025, 2008;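 active means activation factor of at least 2 at 5 µM in the primary screen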;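 further: 0 = wells with 2.5 mM tranylcypromine and 1 = vehicle-only wells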
# CYP2C9 activ = human CYP2C9 activators, primary screen, biochemical, luminescence; AID 1024, 2008; Cytochrome P450 2C9 (Homo sapiens), P11712; recombinant CYP2C9, luciferin-H conversion; stronger effect = higher value; factor 1 = untreated enzyme, 0 = blocked; hit rate 1.4% among 96,000; activation factor at 5 µM;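 active means activation factor of 2 or more for CYP2C9 at a 5 µM dose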;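 further: 0 = sulfaphenazole-blocked wells and 1 = vehicle-only wells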
# CD11b adhes inh = inhibitors of CD11b/CD18 adhesion to fibrinogen, primary screen, K562 cells, luminescence | inhibition, % at 10 µM | Integrin beta-2 (Homo sapiens) + Integrin alpha-M (Homo sapiens), P05107+P11215 | AID 1497, 2009 | ATPlite luminescence; Mn2+ added to activate the integrin | hit rate 0.54% among 93,000;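 active means primary inhibition of 50% or more at 10 µM, then 40% or more on retest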
# Target sequence (P05107 whole entry, looked up, other chains not shown): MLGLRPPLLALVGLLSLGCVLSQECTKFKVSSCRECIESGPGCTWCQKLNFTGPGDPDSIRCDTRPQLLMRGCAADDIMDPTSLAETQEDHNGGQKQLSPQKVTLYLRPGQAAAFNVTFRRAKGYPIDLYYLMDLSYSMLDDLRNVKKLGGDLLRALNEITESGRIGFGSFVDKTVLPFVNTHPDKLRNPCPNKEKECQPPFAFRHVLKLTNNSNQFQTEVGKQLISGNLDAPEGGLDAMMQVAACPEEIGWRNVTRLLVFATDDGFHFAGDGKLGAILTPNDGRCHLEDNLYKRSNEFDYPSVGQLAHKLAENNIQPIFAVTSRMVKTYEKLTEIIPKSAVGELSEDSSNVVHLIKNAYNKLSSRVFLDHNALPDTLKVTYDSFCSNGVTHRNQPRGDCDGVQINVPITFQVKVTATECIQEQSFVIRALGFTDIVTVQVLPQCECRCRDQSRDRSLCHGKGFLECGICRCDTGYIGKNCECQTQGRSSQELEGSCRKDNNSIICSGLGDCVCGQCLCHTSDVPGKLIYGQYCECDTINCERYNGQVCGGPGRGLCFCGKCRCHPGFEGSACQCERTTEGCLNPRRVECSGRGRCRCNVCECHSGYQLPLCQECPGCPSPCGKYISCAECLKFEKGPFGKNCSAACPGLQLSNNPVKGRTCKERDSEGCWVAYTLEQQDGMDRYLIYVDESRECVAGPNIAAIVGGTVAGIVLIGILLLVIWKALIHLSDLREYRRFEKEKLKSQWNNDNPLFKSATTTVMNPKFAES
# CYP2C19 inhib = blockers of cytochrome P450 2C19 activity – biochemical, luminescence, ADME assay, primary screen; CYP2C19 Supersomes, luciferin-H EGE luminescence, 30 min; inhibition, % at 5 µM; hit rate 21% among 96,000;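 active means CYP2C19 inhibition above a set limit at 5 µM in the primary screen, cut at about 50% in these data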;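 further: plate controls were negative control wells for no effect and 2.5 mM tranylcypromine positive control for full effect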
# CYP2C9 inhib = blockers of cytochrome P450 2C9 activity – biochemical, luminescence, ADME assay, primary screen. CYP2C9 Supersomes, luciferin-H conversion. inhibition, % at 5 µM. hit rate 20% among 96,000. AID 777, 2007;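 active means blocking of liver enzyme CYP2C9 beyond about 50% at 5 µM, limit read from the data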
# CD11b adhes enh = enhancers of CD11b/CD18 adhesion to fibrinogen, primary screen, K562 cells, luminescence; ATPlite luminescence; hit rate 0.07% among 93,000; activation, % at 10 µM;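 active means 10 µM primary screen giving 50% or more activity, confirmed by 40% or more on retest at that dose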
# * marks the source's active call; other numbers are inactive results; nt = no result shown. Only some compounds are listed: those with a hit (about 28% of all), similar ones and a draw of the others.
SMILES,CYP2C19 act,CYP2C9 activ,CD11b adhes inh,CYP2C19 inhib,CYP2C9 inhib,CD11b adhes enh
Cc1c(NS(=O)(=O)c2cccc3nsnc23)c(=O)n(-c2ccccc2)n1C,nt,nt,12,nt,nt,1
O=C(O)CN1CCOCCOCCN(CC(=O)O)CCOCCOCC1,0.9,1,33,6,4,2
COc1ccc(-c2cc(C(=O)Nc3cc(C)n(Cc4ccc(Cl)cc4)n3)no2)cc1OC,1,1,12,2,-1,15
CCNc1nc(NCC)nc(OCCOC(=O)c2ccccc2)n1,0.5,0.7,-9,51*,28,-2
CCCCn1c(NC(=O)c2ccccc2Cl)c(C#N)c2nc3ccccc3nc21,0.9,0.6,106*,9,36,-9
COC(=O)c1cc(NC(=O)C2COc3ccccc3O2)cc(C(=O)OC)c1 (centres undefined),0.4,0.3,-7,63*,73*,-6
O=C(CSc1nnc(-c2ccco2)n1Cc1ccco1)NCc1ccccc1,0.3,0.2,-7,66*,85*,-3
O=C(C1CCN(S(=O)(=O)N2CCOCC2)CC1)N1CCN(c2ccccc2)CC1,1.1,1.1,2,-10,-14,-3
Cn1ncc(C#N)c1NC(=O)c1nn2cccnc2c1Cl,1.1,1,-18,-11,4,-2
COc1ccc(S(=O)(=O)N(C)CC(=O)Nc2ccccc2C(F)(F)F)cc1Cl,0.5,1.9,-5,53*,-94,-2
COc1ccc(CCN(C(=O)c2cccc(F)c2)C2CC(=O)N(c3ccccc3)C2=O)cc1 (centres undefined),nt,nt,-4,nt,nt,5
CC(=O)c1cc(CC=C(C)C)c(O)cc1O,0.7,0.2,nt,32,80*,nt
N#CC(C#N)C(c1ccsc1)c1c(-c2ccccc2)[nH][nH]c1=O (centres undefined),0.9,0.9,-28,11,11,-5
O=S(=O)(Cc1ccccc1)N1CCc2ccccc21,0.3,0.7,-26,69*,35,-1
CCn1cc(C(=O)NC2CC3CCC2C3)c(=O)c2ccc(C)nc21 (centres undefined),0.9,1,-10,13,2,-5
COc1ccccc1C1CN=NC12CCCc1ccccc1C2=O (centres undefined),0.3,0.5,-9,71*,51*,2
Cc1cccc(NC(=O)CN2C(=O)NC(Cc3ccccc3)C2=O)c1 (centres undefined),0.5,0.4,6,47,60*,0
COc1cccc(C(=O)Nc2c(C(N)=O)oc3ccccc23)c1,0.9,3.3*,-16,6,-234,5
Cc1cccc(NS(=O)(=O)c2cccs2)c1,0.1,0.8,0,93*,20,-2
COC(=O)CSc1nc2ccccc2o1,1,0.9,nt,3,11,nt
CN(C)C(=O)C(=O)c1cccn1-c1ccccc1C#N,1,1,2,-2,-1,-5
CCc1ccc(OCC(=O)NNC(=O)CSc2ncnc3sc(C)c(C)c23)cc1,0.9,1.1,nt,8,-13,nt
COc1ccccc1-n1c(SCC(=O)Nc2cccc(C)c2)nc2c(c1=O)SCC2,0.2,0.3,-14,83*,74*,1
CCc1nnc(NC2=NCCC2)s1,1,1.1,-6,2,-15,-3
O=S(=O)(c1cc(Cl)ccc1Cl)N1CCCC1,0.4,3.5*,-40,56*,-248,-3
SMILES,CYP2C19 act,CYP2C9 activ,CD11b adhes inh,CYP2C19 inhib,CYP2C9 inhib,CD11b adhes enh
Cn1c(Cn2c(=O)sc3ccccc32)nnc1SCc1ccccc1F,0.5,0.6,-24,52*,36,-2
CCC(C)NC(=O)Cn1cc2c(n1)CCC(C)C2 (centres undefined),0.9,1,-4,15,4,-7
COc1ccc(-c2c(C)n([O-])c3c([n+]2=O)CCC3)cc1OC,1.1,1.2,-14,-12,-20,-1
CC(C)(C)n1nc2c(c1NC(=O)CCCc1ccccc1)CS(=O)C2 (centres undefined),0.6,1,-3,36,-3,0
Cn1c(CC(=O)Nc2ccccc2)nnc1SCCOc1ccccc1,0.9,0.9,2,13,10,-5
Cc1cc(C)cc(NS(=O)(=O)c2ccc3[nH]c(=O)[nH]c3c2)c1,0.9,1.4,-26,14,-38,1
CC(C)(C)c1nc(CN2CCCCC2)cc(CN2CCCCC2)c1O,0.8,1,20,20,3,1
Cc1ccc(C)c(S(=O)(=O)NCc2ccc(C(=O)N3CCCCC3C)cc2)c1 (centres undefined),0.4,1.5,-29,57*,-53,16
CCCS(=O)(=O)N1CCC(C(=O)N2CCC(Cc3ccccc3)CC2)CC1,0.7,0.9,nt,25,7,nt
O=C(Nc1ncc(C(F)(F)F)cc1Cl)C1COc2ccccc2O1 (centres undefined),0.2,0.8,-6,80*,21,-1
CC(=O)Nc1cccc(NC(=O)CSc2nnc(Cc3cccn3C)n2CCc2ccccc2)c1,0.6,0.6,4,38,39,2
CCOC(=O)c1cc2c(nc1N)CC(C)(CC)OC2 (centres undefined),0.1,0.7,7,92*,32,5
COC(=O)c1sccc1NC(=S)N1CC(C)CC(C)C1 (centres undefined),0.2,0.3,-47,83*,70*,0
COc1cccc(-n2ccnc2SCC(=O)Nc2nccs2)c1,0.4,0.5,nt,59*,45,nt
Cc1cc(NCCN2CCOCC2)n2nc(C)c(-c3ccc(Cl)cc3)c2n1,0.5,0.4,-18,46,57*,9
O=C(NC(Cc1ccccc1)C(=O)O)c1ccc(S(=O)(=O)N2CCCCC2)cc1 (centres undefined),1,0.2,-13,4,78*,-3
Cc1ccc(CNC(=O)C23CN(Cc4ccccc4)CC2C(c2ccc([N+](=O)[O-])cc2)=NO3)o1 (centres undefined),0.7,0.5,-7,35,54*,1
O=C(c1cc(-c2ccncc2)nc2ccccc12)N1CCN(S(=O)(=O)/C=C/c2ccccc2)CC1,0.4,0.2,-16,58*,80*,-3
O=C(O)COc1cccc2ccccc12,1,0.9,10,-1,11,-2
COC(=O)c1cn(NC(=O)c2cnccn2)c(=O)c2ccccc12,1,1,-3,0,1,-3
